Experimental data: paper PMC4336329 (PLoS ONE, 2015)
The whole screen tested about 310,000 compounds, of which about 14,000 (4.5%) showed an effect of 50% or more. The effect is printed as a negative number. Many of the other results were omitted from the sample, so strong results are more common in it than they were.

target: human ether-à-go-go-related gene (hERG) potassium channel (human, UniProt Q12809); assay: primary screen, population patch clamp on CHO cells stably expressing hERG; higher = less effect of the substance
Sequence (Q12809 whole entry, looked up): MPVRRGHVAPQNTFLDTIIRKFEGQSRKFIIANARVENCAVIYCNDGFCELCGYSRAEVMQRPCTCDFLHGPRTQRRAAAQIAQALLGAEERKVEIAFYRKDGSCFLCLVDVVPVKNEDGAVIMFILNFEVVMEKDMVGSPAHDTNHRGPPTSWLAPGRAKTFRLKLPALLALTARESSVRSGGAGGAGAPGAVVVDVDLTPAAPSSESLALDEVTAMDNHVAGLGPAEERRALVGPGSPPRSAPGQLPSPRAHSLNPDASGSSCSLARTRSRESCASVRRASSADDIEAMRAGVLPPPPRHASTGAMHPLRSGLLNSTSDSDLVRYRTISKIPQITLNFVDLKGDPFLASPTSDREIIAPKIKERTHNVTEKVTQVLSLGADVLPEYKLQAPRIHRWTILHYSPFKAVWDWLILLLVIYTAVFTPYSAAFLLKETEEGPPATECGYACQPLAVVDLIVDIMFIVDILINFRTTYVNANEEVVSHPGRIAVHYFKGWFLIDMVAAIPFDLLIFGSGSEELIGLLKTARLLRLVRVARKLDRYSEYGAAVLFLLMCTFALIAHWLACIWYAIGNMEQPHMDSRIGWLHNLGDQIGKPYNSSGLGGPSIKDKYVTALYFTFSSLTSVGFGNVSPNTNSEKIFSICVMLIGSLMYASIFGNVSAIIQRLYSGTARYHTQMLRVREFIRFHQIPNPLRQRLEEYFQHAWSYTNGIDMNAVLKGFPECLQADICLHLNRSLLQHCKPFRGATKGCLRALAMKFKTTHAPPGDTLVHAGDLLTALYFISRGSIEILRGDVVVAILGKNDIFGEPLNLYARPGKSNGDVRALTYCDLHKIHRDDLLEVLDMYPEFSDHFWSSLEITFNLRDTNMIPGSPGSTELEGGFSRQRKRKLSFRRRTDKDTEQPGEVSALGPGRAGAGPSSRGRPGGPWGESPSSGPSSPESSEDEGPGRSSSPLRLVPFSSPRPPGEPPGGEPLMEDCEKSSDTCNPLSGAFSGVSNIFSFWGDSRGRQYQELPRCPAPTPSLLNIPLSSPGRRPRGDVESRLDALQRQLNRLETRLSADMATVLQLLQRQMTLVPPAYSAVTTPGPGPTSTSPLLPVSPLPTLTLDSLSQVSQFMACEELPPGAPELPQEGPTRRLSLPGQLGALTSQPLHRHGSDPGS
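Note: peak tail current of the secondary pulse compared with the same well before compound.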

Structure (SMILES) | hERG current change (%, negative = inhibition) at 10uM [%]
CCN(CC)c1ccc(/C=N/OCC(=O)Nc2cccc(C)c2)cc1 | -2.16
CCOC(=O)N1CCN(C(=O)/C(=C/c2cccs2)NC(=O)c2cccs2)CC1 | -45.7
CCCCNC(=S)Nc1ccc(C(F)(F)F)cc1 | -52.8
Cc1ccc(NC(=O)c2ccc(-n3cncn3)c([N+](=O)[O-])c2)cc1F | -18.1
CS(=O)(=O)N1CCN(C/C=C/c2ccccc2)CC1 | 7.98
COc1ccccc1C(=O)Nc1ccc(OC(C)C(=O)N2CCOCC2)cc1 (stereo not drawn) | 1.1
CCCn1c2ccccc2c2nnc(SCCN3CCOCC3)nc21 | -9.15
COc1ccc(OCC(Cn2cnc3ccccc32)OC(C)=O)cc1.Cl (stereo not drawn) | -26
COc1ccc(CC(=O)OCc2cc3ccc(C)cc3[nH]c2=O)cc1 | 9.18
O=C(NC1CN2CCC1CC2)c1cccc(Cl)c1 (stereo not drawn) | 3.72
CCOC(=O)CNC(=O)c1nn(-c2cccc(OC)c2)c(=O)c2ccccc12 | -22.9
CCN(c1ccccc1)S(=O)(=O)c1ccc(Cl)c(NC(=O)CN2CCCCCC2)c1.O=C(O)C(=O)O | 10.1
CCC(C)NC(=O)CSc1nc2ccsc2c(=O)n1-c1ccc(OC)cc1 (stereo not drawn) | -3.72
CCCCCc1cc(=O)oc2c(C(CCN3CCCC(C)C3)c3ccc4c(c3)OCO4)c(OC)cc(OC)c12 (stereo not drawn) | -7.33
CCc1ccc2c(c1)cc(C)c1nnc(SCC(=O)Nc3cc(OC)c(OC)cc3C(=O)O)n12 | 5.98
Cc1ccc(C(=O)Nc2cccc(S(=O)(=O)N3CCOCC3)c2)cc1[N+](=O)[O-] | 24.5
COc1cccc(OC)c1OCCNCC1CSc2ccccc2O1.Cl (stereo not drawn) | -53.6
Nc1ccc(C(=O)OCc2ccncc2)cc1[N+](=O)[O-] | -28.7
COc1ccc(C(=O)C2CCCN(Cc3ccc4nonc4c3)C2)c(C)c1 (stereo not drawn) | -20.3
CCCC(=O)C1C(=O)CC(C)(C)C(c2cc(C)no2)C1=O (stereo not drawn) | -6.76
CCOc1cc(/C=N/NC(N)=O)cc(Br)c1OCc1ccccc1 | 3.4

Structure (SMILES) | hERG current change (%, negative = inhibition) at 10uM [%]
O=C1NC(=Nc2ccccc2)/C(=C/c2ccco2)S1 | 12.4
CCOc1ccc(NC(=O)NC(C)c2ccc3c(c2)OCO3)cc1 (stereo not drawn) | 21.3
CSc1cc(C)[nH]c(=O)n1 | 7.05
O=C(NCCS(=O)c1ccc(Cl)cc1)c1cccc(Cl)c1 (stereo not drawn) | -12.2
COc1ccc(NC(=O)CCN2CC(C)OC(C)C2)c(OC)c1.Cl (stereo not drawn) | 13.2
NC(=O)[C@H]1CC2(CC(c3cccc(NC(=O)CC(c4ccccc4)c4ccccc4)c3)=NO2)CN1C(=O)C(c1ccccc1)c1ccccc1 (stereo partly drawn) | 8.82
COc1ccc(/C=N\NC(=O)c2nn(C)cc2Cl)cc1CN1CCOCC1 | -10.6
Cc1ccc(C)c(/C=C/C(=O)c2ccccc(=O)c2O)c1 | -50.7
O=c1n(-c2cccc(Cl)c2)c(=O)n2n1CCC2 | -6.81
CCOC(=O)C1=C(c2ccccc2)NC(=S)NC1c1ccc(Cl)cc1 (stereo not drawn) | 0.162
Cn1cccc1Cc1nnc(SCC(=O)Nc2ccc(F)cc2F)n1-c1ccc(F)cc1 | -40.9
COc1ccccc1CN(Cc1cccnc1)S(=O)(=O)c1ccc(-n2cnnn2)c(OC)c1 | -63
O=C(O)CCC(=O)N1CCN(c2ncccc2C(F)(F)F)CC1 | 9.74
CC(=O)N1N=C(c2ccccc2)CC1c1ccccc1[N+](=O)[O-] (stereo not drawn) | 2.95
Cc1cc(C)c2nc(-c3ccccn3)cc(C(=O)Nc3cc(C)on3)c2c1 | 10.4
CCN(CC(=O)NCc1ccc(Cl)cc1)C(=O)CCc1ccccc1O | -54.1
Cc1cccc(OCCOC(=O)c2ccc(F)c(S(=O)(=O)N3CCOCC3)c2)c1 | -18.1
COc1ccc(CN(Cc2ccccn2)S(=O)(=O)c2ccc(-n3cnnn3)cc2)cc1 | -72.7
O=C(NCCc1ccccc1)/C(=C\c1ccccc1)NC(=O)c1ccco1 | -21.4
COc1ccc(C(=O)NCCc2c[nH]c3ccccc23)cc1S(=O)(=O)N1CCOCC1 | -9.63
COc1ccccc1CCNC(=O)CNC(=O)Cc1cccc2ccccc12 | -1.6
